Consider one compound from PubChem BioAssay AID492996 (Johns Hopkins Ion Channel Center, 2010).

The experiment addresses Short transient receptor potential channel 4 (Mus musculus) (UniProt Q9QUQ5). In words: mouse TRPC4 block via Gq-coupled stimulation – cell-based, acetylcholine stimulus, HEK293 TRPC4, Fluo-4, SAR follow-up (AID 492996). As to conditions: HEK293 TRPC4 cells, ACh-evoked Fluo-4 calcium flux; series mostly up to 20 µM.

Measured potencies and affinities stand elsewhere. Activity calls are given as the source filed them.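 How the source made its calls: active means peak inhibition of the TRPC4 channel signal over 30% at some dose, with a fitted dose response curve; inactive means no inhibition or no dose response curve.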

Sequence of Short transient receptor potential channel 4 (Mus musculus) (Q9QUQ5 whole entry, looked up): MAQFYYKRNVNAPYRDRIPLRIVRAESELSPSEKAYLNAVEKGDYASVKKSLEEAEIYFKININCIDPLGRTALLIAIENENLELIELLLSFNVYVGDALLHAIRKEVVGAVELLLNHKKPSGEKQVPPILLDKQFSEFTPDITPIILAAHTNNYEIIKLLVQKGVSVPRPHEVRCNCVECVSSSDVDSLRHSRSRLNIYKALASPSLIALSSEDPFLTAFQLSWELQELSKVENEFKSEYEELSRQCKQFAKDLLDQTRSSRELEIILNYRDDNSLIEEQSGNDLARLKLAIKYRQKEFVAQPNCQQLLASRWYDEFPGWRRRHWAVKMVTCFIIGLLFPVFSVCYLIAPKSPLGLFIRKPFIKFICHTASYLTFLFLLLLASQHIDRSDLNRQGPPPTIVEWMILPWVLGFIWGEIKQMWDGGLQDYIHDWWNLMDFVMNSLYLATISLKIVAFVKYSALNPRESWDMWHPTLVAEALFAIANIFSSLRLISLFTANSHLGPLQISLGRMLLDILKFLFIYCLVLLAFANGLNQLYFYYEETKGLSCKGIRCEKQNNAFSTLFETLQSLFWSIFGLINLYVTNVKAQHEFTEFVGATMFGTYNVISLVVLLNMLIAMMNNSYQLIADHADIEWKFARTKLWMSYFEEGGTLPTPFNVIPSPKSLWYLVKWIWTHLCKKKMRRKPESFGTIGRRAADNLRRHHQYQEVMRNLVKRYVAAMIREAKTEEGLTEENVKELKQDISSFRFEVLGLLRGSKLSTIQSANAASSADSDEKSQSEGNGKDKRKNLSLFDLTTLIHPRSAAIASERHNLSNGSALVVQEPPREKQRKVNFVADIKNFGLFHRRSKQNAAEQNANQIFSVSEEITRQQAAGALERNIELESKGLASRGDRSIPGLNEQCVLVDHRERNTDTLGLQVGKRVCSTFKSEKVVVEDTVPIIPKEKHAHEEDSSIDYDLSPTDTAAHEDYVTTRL

`Cc1cc(N2CCNCC2)nc2ccccc12`: the outcome was inactive.
